Screening data (PubChem)
PrPC surface inh – inhibitors of human cell surface prion protein PrPC; TR-FRET read-out; inhibition, % at 13.8 µM; 370,000 tested, 0.43% active; AID 720596; in the data active = inhibition above about 24%; note: 0% = median of the test wells and 100% = reference compound wells
PfHsp40 rescue – rescue of PfHsp40-mediated yeast toxicity; S. cerevisiae expressing PfHsp40, growth rescue, ATP luminescence; growth rescue, % at 12.5 µM; 340,000 tested, 0.68% active; AID 504582; in the data active = growth rescue above about 28%, passing the limit was not always enough;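 note: yeast W303a lacking pdr1 and pdr3 grown in galactose medium; growth measured after three days at 30 °C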
ugtP null kill – compounds lethal to S. aureus RN4220 ugtP deletion mutant; 330,000 tested, 0.54% active; growth inhibition, % (test concentration not listed); OD600 growth, 16 h; AID 1259309; in the data active = growth inhibition above about 68%;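 note: plate controls were untreated wells for no effect and antibiotic for full effect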
DUSP3 inh – blocks human VHR1 dual specificity phosphatase | inhibition, % at 13.3 µM | 290,000 tested, 0.52% active | recombinant VHR phosphatase, pNPP absorbance; in the data active = inhibition above about 50%
Target sequence (P51452 whole entry, looked up): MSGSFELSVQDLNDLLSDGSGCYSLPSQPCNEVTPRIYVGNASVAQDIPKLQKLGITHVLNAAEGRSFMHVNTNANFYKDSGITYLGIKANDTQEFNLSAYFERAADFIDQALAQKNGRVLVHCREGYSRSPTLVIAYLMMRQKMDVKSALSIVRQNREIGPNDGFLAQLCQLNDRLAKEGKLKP
Sa RN4220 lethal – kills Staphylococcus aureus RN4220; AID 1259311; 330,000 tested, 0.33% active; inhibition, % (no concentration beside the values); S. aureus RN4220 growth, OD600, 16 h; in the data active = inhibition above about 85%;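 note: plate controls were untreated cells for no effect and reference antibiotic for full effect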
Numbers without * were called inactive; · = no result given. Most compounds without a hit are left out; they make up all but 1.8% or so of the library.

SMILES	PrPC surface inh	PfHsp40 rescue	ugtP null kill	DUSP3 inh	Sa RN4220 lethal
Cc1ccc(CSc2nnc(SCC(=O)NN=Cc3c(C)nn(-c4ccccc4)c3C)s2)cc1	·	·	-19.4	·	8.2
COc1ccccc1NC(=O)c1cc2cc(Br)ccc2cc1O	-5.9	0.1	100.0*	4.4	99.5*
O=C(Cn1cnc2ccc(Cl)cc2c1=O)c1cccs1	12.6	0.0	1.1	14.4	-12.0
Cc1cc(N2C(=O)C(O)=C(C(=O)c3cc4ccccc4o3)C2c2ccc(OC(C)C)cc2)no1 (centres undefined)	4.6	0.1	100.2*	-9.7	100.4*
COc1ccc2c(c1)[C@H]1[C@H](CO2)[C@H](c2ccccc2)[C@]2(C)C(=O)Nc3ccc(Cl)cc3C(=O)N12	12.0	267.6*	·	·	·
O=C(NN=Cc1cc([N+](=O)[O-])ccc1N1CCNCC1)c1ccc([N+](=O)[O-])cc1	·	·	-0.9	·	-1.4
Cc1[nH]n(-c2ccccc2)c(=O)c1/C=N/NC(=O)c1ccc(O)cc1O	·	51.6*	·	1.9	·
CC1=CC(=O)C=C(C)C1=NOS(=O)(=O)c1ccccc1	-5.9	334.8*	12.1	-28.9	3.7
CN(C)C1C(=O)C(C(N)=O)=C(O)C2(O)C(=O)C3=C(O)c4c(O)cccc4C(C)(O)C3C(O)C12 (centres undefined)	3.4	7.3	100.0*	9.5	100.4*
Cc1onc(-c2ccccc2)c1C(=O)NNC(=O)c1ccccc1	-2.0	-0.5	-2.0	·	11.8
CC(=O)Nc1ccc(NC(=S)NC(=O)C2CCCC2)cc1	-5.1	10.5	32.0	59.7*	0.0
N#CCCn1cc(C(=O)Nc2ccccc2Cl)c(-c2ccc(F)cc2)n1	6.7	46.9*	8.8	-7.8	6.9
NC1=NC(=O)C(=Cc2cccc(-c3ccc(S(N)(=O)=O)cc3)c2)S1	·	·	5.6	·	10.2
c1ccc(CN2CCN(c3ncnc4c3[nH]c3ccccc34)CC2)cc1	55.5*	-0.4	29.0	14.7	5.0
CCOC(=O)c1nc(NNC(=O)c2ccc([N+](=O)[O-])cc2)sc1C	-10.7	7.2	-0.8	50.7*	2.6
CN(CC=CC#CC(C)(C)C)Cc1cccc2ccccc12	·	·	88.5*	·	-5.9
O=C(CS(=O)c1ccc(C(F)(F)F)cc1[N+](=O)[O-])Oc1ccc(Cl)cc1 (centres undefined)	-18.1	-0.3	2.7	51.2*	3.5
Cc1ccc(C(=O)/C=C/c2ccccc2[N+](=O)[O-])cc1	-1.0	1.6	-3.5	-12.3	14.3
CCN1/C(=C/c2ccc3cc(C)ccc3[n+]2CC)Sc2cc(C)c(C)cc21	1.0	10.8	100.2*	22.2	100.1*
COc1ccc(OC)c2c1C(=O)C(Cl)=C(Cl)C2=O	1.2	612.9*	·	-18.2	·
CN1C(=CC(=O)CSc2nnc(NCc3ccccc3)s2)C(C)(C)c2ccccc21	·	·	-9.3	·	-0.8
CC1=CC(=NOS(=O)(=O)c2ccccc2)C(C(C)C)=CC1=O	·	·	5.6	·	5.7
COc1ccc(C(=O)OCC[N+]2(C)CCOCC2)cc1	-3.7	-1.4	12.1	52.7*	-3.0
Brc1cc2c(cc1C1Nc3ccccc3C3C=CCC31)OCO2 (centres undefined)	7.6	-0.8	45.2	1.5	-19.8
CC1(C(=O)N2CCC(CO)(Cc3cccc(C(F)(F)F)c3)CC2)CC1	-1.9	0.0	2.4	-1.9	1.8
SMILES	PrPC surface inh	PfHsp40 rescue	ugtP null kill	DUSP3 inh	Sa RN4220 lethal
COc1ccc(N2CCN(C3CCCN(S(=O)(=O)c4ccccc4)C3)CC2)cc1 (centres undefined)	-2.0	-1.8	13.3	6.5	4.2
Oc1ccc(C(Cc2ccc3ccccc3n2)=NNc2ccccc2)c(O)c1	·	·	-10.4	·	-7.2
COc1ccc(C)cc1NC(=O)CSc1nnc(COc2ccccc2)n1Cc1ccco1	13.6	0.7	-9.3	18.1	-4.0
CCCC(C)Sc1nc2c([nH]1)c(=S)n(C)c(=O)n2C (centres undefined)	14.8	37.7*	·	·	·
CC(NC(=O)c1[nH]cnc1C(=O)Nc1ccc(Cl)cc1)c1ccccc1 (centres undefined)	·	·	-33.4	·	13.2
CCOC(=O)c1c(NC(=O)CSc2nnc(-c3ccccc3)o2)sc(C(C)=O)c1C	11.6	8.9	1.7	-23.4	32.5
COC(=O)C1=C(c2cccc(OC)c2OC)CC2CCC1N2C(=O)NCc1ccco1 (centres undefined)	·	·	-4.5	·	3.2
CCN1CCN(Cc2ccc(NC(=O)c3cc(NC(=O)C(=O)c4c[nH]c5ccccc45)cc(OC)c3)cc2C(F)(F)F)CC1	-24.4	-0.6	22.5	-7.9	57.7
O=C(NN=Cc1cn(-c2ccccc2)nc1-c1cccs1)c1ccccc1F	·	·	15.2	·	8.3
CCOc1ccc(NS(=O)(=O)c2cc(NC(=O)c3ccc(C)cc3)ccc2Cl)cc1	15.4	0.9	85.0*	4.0	2.4
CCOC(=O)C1C2COc3ccc(Cl)cc3C2N2C(=O)CN(Cc3ccc(F)cc3)C(=O)[C@@]12C (some centres undefined)	·	·	9.2	·	5.2
CCn1cc(CNC(=O)c2ccc(C)s2)cn1	2.9	0.0	0.4	57.4*	3.7
CCOC1OC(C(=O)N2CCCCCCC2)=CC(c2ccc3c(c2)OCO3)C1CCCO (centres undefined)	·	·	-4.5	·	-1.4
COc1cc(/C=C(/C#N)c2nc(-c3cc4ccccc4oc3=O)cs2)cc([N+](=O)[O-])c1O	5.3	·	·	100.7*	·
COc1ccc(O)c(C(=O)CC(=O)c2ccccc2C)c1	11.4	314.2*	12.0	15.8	30.7
Nc1c(Cl)cc(Cl)cc1C(=O)OCC(=O)NC1CC1	2.5	124.4*	-0.3	-8.1	1.0
C#CCNC(=O)C1=CC(c2csc3ccccc23)CC(OCc2ccc(CO)cc2)O1 (centres undefined)	·	·	7.2	·	4.1
COC(=O)c1cn(-c2ccccc2)nc1-c1ccncc1	-3.5	-1.0	4.9	37.6	1.0
N#CC(=NNc1ccc(Cl)cc1)C(N)=S	·	·	88.1*	·	81.3
Cc1ccccc1NC(=S)Nc1cccc2cnccc12	2.7	-0.2	2.3	21.9	0.6
O=C(NN=Cc1ccc(OCCCF)cc1)c1cc(OCC(F)(F)F)ccc1OCC(F)(F)F	·	·	5.4	·	2.9
COc1ccccc1N1CCN(N=C/C=C\c2ccco2)CC1	·	·	73.1	·	0.4
O=C(N/N=C/C(Cl)=C/c1ccc([N+](=O)[O-])cc1)C(=O)Nc1ccc(C(=O)O)cc1	-18.5	84.6*	·	13.1	·
CCN1CCN(CCCNC(=O)c2ccc(NC(=O)C3=CSCCO3)cc2)CC1	-2.0	-2.2	-10.1	52.5*	-4.3
COC(=O)C1=C(c2cccc(OC)c2OC)CC2CCC1N2C(=O)N1CCCC1 (centres undefined)	·	·	2.7	·	8.9
CC(C)=CC(=O)OC1C2C(CC(C)C3C(O)CC(=O)[C@@]13C)OC(=O)C2C (some centres undefined)	·	·	2.6	·	5.2
Cc1cc(OCC(=O)NC2CC(C)(C)NC(C)(C)C2)c2c(C)cc(=O)oc2c1	7.0	-1.2	-1.2	55.6*	0.3
CCOc1ccc(Cc2c(Cl)nc(SC)nc2N(C)C)cc1	5.8	0.1	93.2*	7.3	-7.2
CCOC(=O)N1CCN(Cc2cccs2)CC1	5.1	1.4	-3.4	-0.8	4.6
CC(C)(C)c1ccc2c(c1)OC(C(=O)N/N=C/c1ccc([N+](=O)[O-])o1)CO2 (centres undefined)	-7.5	·	·	56.6*	·
